The target in assay [1] is Lysosomal acid glucosylceramidase (Homo sapiens) (UniProt P04062). Nature of the assay: Glucocerebrosidase-p2 (AID 348; in the data active = potency below about 10 µM; note: potency is the fitted concentration of half-maximal effect). Particulars: purified GBA, blue fluorogenic substrate, 40 min. In short, it runs like this:
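Compounds titrated from 0.6 nM upwards against 0.2 nM enzyme in pH 5.9 citric acid/KH2PO4, taurocholate, tween-20; blue fluorogenic substrate 80 uM, 40 min room temperature, stopped and read Ex 365/Em 440 for AC50.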

The nature of assay [2]: AP1 Signaling Pathway (AID 357). Note: % is set by controls: 0 for no effect and ±100 for the full control effect. Particulars: ME-180 AP-1-bla reporter, EGF-induced, beta-lactamase ratio, 5 h; at 7.69 µM (top of the series) unless noted. In short, it runs like this:
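ME-180 cells with beta-lactamase reporter under AP-1 response element, stimulated with EC50 EGF; compounds tested in titration series, 5 h at 37 °C. CCF4 substrate added 2.5 h at room temperature; 460/530 nm emission ratio gave %activity and AC50.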

Assay [3] addresses Cytochrome P450 1A2 (Homo sapiens) (UniProt P05177). Nature of the assay: p450-cyp1a2 (AID 410; calls by dose curve; note: potency is the fitted concentration of half-maximal effect;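 for activity change, negative = inhibition: -100% = full effect of reference inhibitor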). The following applies: recombinant CYP1A2, luciferin-ME demethylation, luminescence; series mostly up to 57 µM. In short, it runs like this:
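Human CYP1A2 (20nM) demethylated Luciferin-ME at its Km (100uM) in 100mM KPO4. After 10 min compound preincubation, NADPH regeneration ran the reaction 60 min at room temperature. Luciferin was read by luminescence, normalized to 57 uM furafylline.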

A short description of assay [4]: NFAT Signaling Pathway (AID 444).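 Note: carbachol stimulus at about its EC50 of 1 µM final; % is set by controls: 0 for no effect and ±100 for the full control effect.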 The following applies: Jurkat NFAT-bla M1, carbachol, beta-lactamase ratio, 5 h; at 7.69 µM (top of the series) unless noted. In short, it runs like this:
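Jurkat cells with NFAT-driven β-lactamase reporter and co-expressed M1 receptor, stimulated with carbachol (final 1 uM, ~EC50), compound titration, 5 h at 37 °C. CCF4 loaded 1 h at RT; 460/530 nm ratio gave %activity and AC50.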

Assay [5] is described as follows: Stat Signaling Pathway (AID 446).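 Note: ME-180 cervical cancer cells given 40 pM IL-6 alongside compound; SIE-controlled beta-lactamase reporter measured as 460/530 nm FRET emission ratio; % is set by controls: 0 for no effect and ±100 for the full control effect.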 Particulars: ME-180 SIE beta-lactamase reporter, IL-6 stimulated, 5 h; at 7.69 µM (top of the series) unless noted. In short, it runs like this:
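Screening format detects activators and inhibitors alike: ME-180 SIE-bla cells stimulated at 40 pM IL-6 for 5 hrs with compound, then dual-emission beta-lactamase read at 405 nm excitation.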

The target of assay [6] is Glucocorticoid receptor (Homo sapiens) (UniProt P04150). The experiment in a line: GR-EFC Redistribution (AID 451; calls by dose curve; note: potency is the fitted concentration of half-maximal effect). Particulars: CHO-K1 GR-EFC translocation, beta-gal luminescence, 2 h. In short, it runs like this:
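CHO-K1 cells expressing nuclear EA and GR-ED fragments of b-gal; compounds titrated up to 46 uM final, 2 h at 37 C. GR nuclear translocation read as complemented b-gal luminescence after 1 h RT detection.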

Assay [7] addresses Mitogen-activated protein kinase 10 (Mus musculus) (UniProt Q61831). The experiment in a line: JNK3 AlphaScreen Assay (AID 530).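 Note: kinase came from lysate of stimulated human HepG2 cells; signal reports phosphorylation of biotinylated GST-cJun 1-79 at Ser73 with 10 µM ATP; % is set by controls: 0 for no effect and ±100 for the full control effect.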 Particulars: JNK3 lysate, c-Jun phosphorylation; series mostly up to 57.1 µM. In short, it runs like this:
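qHTS format: compounds tested as titrations against IL-1beta/TNF-alpha-activated HepG2 lysate JNK3 with biotin-GST-cJun substrate and 10 uM ATP at room temperature. Loss of anti-phospho-cJun AlphaScreen signal indicates inhibition.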
(Bead proximity is the source of the signal in Alpha formats.)

The target in assay [8] is 3',5'-cyclic-AMP phosphodiesterase 4B (Homo sapiens) (UniProt Q07343). The experiment in a line: qHTS Assay for Inhibitors of PDE-IV (AID 607; active = well fitted activation curve with a large enough effect in the main read-out, with a control signal flat, not every such curve was filed as active; note: % of control where 0% means no effect). The following applies: HEK293 ACTOne CNG channel cells, membrane potential fluorescence; series mostly up to 22.9 µM. In short, it runs like this:
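The readout is membrane depolarisation from a cAMP-sensing CNG channel, detected with a potential dye at ex 535/em 590. Cells were HEK293-derived (endogenous PDE-IV) at 1000 cells/well, titrated up to 22.9 uM final.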
In general terms: qHTS replaces the single test concentration by a dilution series.

The nature of assay [9]: qHTS Assay for Lipid Storage Modulators (AID 1519; calls by dose curve). The following applies: Drosophila S3 cells, BODIPY lipid droplet/cell ratio, laser cytometry, cells loaded with oleic acid; for activity change, negative = inhibition: at 57.5 µM (top of the series). In short, it runs like this:
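Cells seeded at 5,000 per well were treated with compounds over a concentration series and loaded with oleic acid (400 uM, as added). Lipid droplet fluorescence (488 nm excitation, 500-530 nm channel) was read by laser-scanning cytometry and normalized to 20 uM Triacsin C.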

The nature of assay [10]: Primary qHTS for small molecule stabilizers of the endoplasmic reticulum resident proteome: Secreted ER Calcium Modulated Protein (SERCaMP) assay (AID 1508630; active = well fitted inhibition curve with a large enough effect; note: % is set by controls: 0 for no effect and ±100 for the full control effect). Particulars: SH-SY5Y GLuc-SERCaMP (Gaussia luciferase released on ER calcium loss) secretion, thapsigargin, luminescence; series mostly up to 38.4 µM. In short, it runs like this: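 GLuc-SERCaMP-expressing SH-SY5Y cells, pretreated 16 h with compound, are challenged with thapsigargin to empty ER calcium stores; after 4 h, coelenterazine is added directly to the medium and luminescence is imaged.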

Setting [11] is: measured here: cell count channel max response.
Where [12] appears, read: measured here: lipid channel max response.

Results filed as inconclusive are left out. Activity calls are given as the source filed them. Unless noted, calls come from the whole dose curve; as a rule, active = well fitted curve in either direction with a large enough effect (not every such curve was filed as active); inconclusive = small, poorly fitted or top-dose-only effect, or another doubt; inactive = flat fitted curve, though single readings scatter.

Chain of Glucocorticoid receptor (Homo sapiens) (P04150 whole entry, looked up, the tested form may be a part): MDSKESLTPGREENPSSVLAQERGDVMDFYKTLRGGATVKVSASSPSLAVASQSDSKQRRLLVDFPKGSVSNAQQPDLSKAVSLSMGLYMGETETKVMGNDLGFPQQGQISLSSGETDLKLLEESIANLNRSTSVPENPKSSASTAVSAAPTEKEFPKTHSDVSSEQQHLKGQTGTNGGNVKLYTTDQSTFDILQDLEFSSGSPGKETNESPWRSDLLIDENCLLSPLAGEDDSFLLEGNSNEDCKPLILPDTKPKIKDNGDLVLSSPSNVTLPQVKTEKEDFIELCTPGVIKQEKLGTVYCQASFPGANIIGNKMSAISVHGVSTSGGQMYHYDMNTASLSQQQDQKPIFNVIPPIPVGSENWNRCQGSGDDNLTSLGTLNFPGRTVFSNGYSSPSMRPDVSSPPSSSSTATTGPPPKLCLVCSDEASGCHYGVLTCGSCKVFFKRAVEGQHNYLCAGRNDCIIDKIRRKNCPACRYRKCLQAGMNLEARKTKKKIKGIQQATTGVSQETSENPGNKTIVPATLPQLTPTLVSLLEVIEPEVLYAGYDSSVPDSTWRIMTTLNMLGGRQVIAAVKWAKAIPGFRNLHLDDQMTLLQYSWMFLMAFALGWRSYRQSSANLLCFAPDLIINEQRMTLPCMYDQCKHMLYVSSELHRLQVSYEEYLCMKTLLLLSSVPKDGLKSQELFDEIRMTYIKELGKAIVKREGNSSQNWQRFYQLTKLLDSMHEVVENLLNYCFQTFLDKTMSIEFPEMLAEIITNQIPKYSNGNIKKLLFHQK
Chain of 3',5'-cyclic-AMP phosphodiesterase 4B (Homo sapiens) (Q07343 whole entry, looked up): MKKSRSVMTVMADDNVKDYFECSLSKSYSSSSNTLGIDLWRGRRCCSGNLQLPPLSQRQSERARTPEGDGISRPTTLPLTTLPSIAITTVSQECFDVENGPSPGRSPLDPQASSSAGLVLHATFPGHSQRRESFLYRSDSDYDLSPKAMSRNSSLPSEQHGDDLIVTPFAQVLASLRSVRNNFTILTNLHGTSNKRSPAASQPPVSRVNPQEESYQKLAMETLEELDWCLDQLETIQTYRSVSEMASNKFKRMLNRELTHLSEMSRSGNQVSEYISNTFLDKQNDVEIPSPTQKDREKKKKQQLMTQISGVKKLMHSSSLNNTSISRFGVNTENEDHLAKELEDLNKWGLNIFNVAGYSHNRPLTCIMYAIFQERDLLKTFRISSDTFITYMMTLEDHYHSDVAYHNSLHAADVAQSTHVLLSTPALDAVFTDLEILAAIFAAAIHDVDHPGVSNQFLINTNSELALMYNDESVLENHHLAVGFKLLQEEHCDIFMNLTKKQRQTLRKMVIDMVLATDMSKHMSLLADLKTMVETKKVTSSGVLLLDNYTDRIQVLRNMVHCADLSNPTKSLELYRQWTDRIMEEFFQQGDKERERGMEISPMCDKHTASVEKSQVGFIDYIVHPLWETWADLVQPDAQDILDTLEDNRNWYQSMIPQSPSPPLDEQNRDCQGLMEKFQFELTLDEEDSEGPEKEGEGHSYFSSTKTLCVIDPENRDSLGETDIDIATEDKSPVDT
Chain of Cytochrome P450 1A2 (Homo sapiens) (P05177 whole entry, looked up): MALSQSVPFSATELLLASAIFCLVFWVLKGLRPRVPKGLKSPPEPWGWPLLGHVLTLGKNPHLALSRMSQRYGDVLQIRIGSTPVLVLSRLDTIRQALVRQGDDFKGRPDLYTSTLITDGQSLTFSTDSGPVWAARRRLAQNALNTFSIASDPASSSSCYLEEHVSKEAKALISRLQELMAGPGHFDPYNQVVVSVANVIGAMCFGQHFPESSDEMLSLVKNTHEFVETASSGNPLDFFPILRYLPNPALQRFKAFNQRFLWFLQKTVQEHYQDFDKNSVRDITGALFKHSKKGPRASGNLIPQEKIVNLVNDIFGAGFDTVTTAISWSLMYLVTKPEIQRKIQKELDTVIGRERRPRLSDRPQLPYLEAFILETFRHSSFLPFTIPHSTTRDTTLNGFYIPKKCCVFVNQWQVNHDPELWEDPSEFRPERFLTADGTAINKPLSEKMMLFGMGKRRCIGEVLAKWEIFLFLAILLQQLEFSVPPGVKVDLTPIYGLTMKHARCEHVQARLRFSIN
Chain of Lysosomal acid glucosylceramidase (Homo sapiens) (P04062 whole entry, looked up): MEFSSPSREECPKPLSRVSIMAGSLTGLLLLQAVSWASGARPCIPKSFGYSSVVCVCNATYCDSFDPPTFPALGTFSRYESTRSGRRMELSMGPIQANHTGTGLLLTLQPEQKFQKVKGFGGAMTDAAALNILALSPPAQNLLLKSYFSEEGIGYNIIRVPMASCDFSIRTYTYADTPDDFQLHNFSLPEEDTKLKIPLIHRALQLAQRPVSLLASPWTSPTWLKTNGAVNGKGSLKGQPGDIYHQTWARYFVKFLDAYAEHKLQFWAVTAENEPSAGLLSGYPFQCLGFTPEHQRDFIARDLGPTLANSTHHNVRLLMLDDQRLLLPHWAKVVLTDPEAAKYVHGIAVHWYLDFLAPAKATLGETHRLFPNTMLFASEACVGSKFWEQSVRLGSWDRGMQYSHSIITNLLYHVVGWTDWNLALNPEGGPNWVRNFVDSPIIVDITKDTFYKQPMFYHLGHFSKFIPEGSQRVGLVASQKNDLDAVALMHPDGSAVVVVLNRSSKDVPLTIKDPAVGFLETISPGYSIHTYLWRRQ

For `COC(=O)N1CCC[C@@]2(CCN(C(=O)Nc3cccc(C#N)c3)C2)C1`, the Potency is > 11.4 µM (inactive) in assay [1] and > 46 µM (inactive) in assay [6]. In addition, the results for the activity change, negative = inhibition in assay [2], in assay [4] and in assay [9] were -12.4% (inactive), 19.3% (inactive) and 6.94% (inactive), respectively. Also, the Potency result in assay [3], in assay [8] and in [10] was “inactive” throughout. Besides, in assay [5], the activity, negative = inhibition is 6.31% (inactive). In addition, the molecule was classed as inactive in assay [7]. Besides, the max response in assay [9] (setting [11]) came to 4.39%; in assay [9] (setting [12]), 15.8%.
For `CC(C)NC(=O)N1CCC2(CC1)CCN(C(=O)c1ccco1)CC2`, the Potency in [1] was > 11.4 µM (inactive); in assay [6], > 46 µM (inactive). Besides, the values for the activity change, negative = inhibition in assay [2], in assay [4] and in [9] were -2.03% (inactive), 12% (inactive) and 3.89% (inactive), respectively. Also, the Potency entry in assay [3], in [8] and in [10] was “inactive” each time. In addition, the activity, negative = inhibition in assay [5] was 8.93% (inactive). The result in assay [7] was inactive. Further, the max response in [9] (setting [11]) stood at 8.07%; in assay [9] (setting [12]) it was 11.7%.
Consider `O=C(c1ccco1)N1CCC[C@@]2(CCN(Cc3nccs3)C2)C1`, for which the Potency is > 11.4 µM (inactive) in [1] and > 46 µM (inactive) in [6]. The activity change, negative = inhibition is 1.19% (inactive) in [2], -14% (inactive) in [4] and 4.23% (inactive) in assay [9]. The Potency entry in assay [3], in assay [8] and in assay [10] was “inactive” each time. In addition, the activity, negative = inhibition in assay [5] is -3.91% (inactive). In assay [7], the call was inactive. Besides, the max response came out at 5.76% in assay [9] (setting [11]) and 12.9% in assay [9] (setting [12]).
For `COc1ccc(NC(=O)N2CC3(CCN(C(C)=O)CC3)C2)cc1`, the Potency was > 11.4 µM (inactive) in assay [1] and > 46 µM (inactive) in [6]. Further, the activity change, negative = inhibition was 8.48% (inactive) in assay [2], -0.444% (inactive) in assay [4] and 3.83% (inactive) in [9]. Besides, the Potency result in assay [3], in assay [8] and in assay [10] was “inactive” throughout. For the same molecule, the activity, negative = inhibition in assay [5] is -0.267% (inactive). In addition, the molecule was called inactive in [7]. The figures for the max response in assay [9] (setting [11]) and in assay [9] (setting [12]) were 13.9% and 23.3%, respectively.
With `Cc1noc(C)c1C(=O)N1CCC2(CCCN(c3ccccc3)C2)CC1`, the Potency in [1] was > 11.4 µM (inactive); in assay [6], > 46 µM (inactive). Besides, the activity change, negative = inhibition in assay [2] was -12.1% (inactive); in assay [4], -9.55% (inactive); in assay [9], -0.946% (inactive). Moreover, the Potency entry in assay [3], in assay [8] and in [10] was “inactive” throughout. Besides, in [5], the activity, negative = inhibition is -1.28% (inactive). For the same molecule, in assay [7], the result was inactive. Besides, the max response in assay [9] (setting [11]) came to 8.91%; in assay [9] (setting [12]), 9.27%.
`O=C(Nc1ccccc1)N1CCC2(CC1)CCN(C(=O)c1csnn1)CC2`: the Potency in assay [1] is > 11.4 µM (inactive); in assay [6], > 46 µM (inactive). In addition, the activity change, negative = inhibition in assay [2] is -1.74% (inactive); in assay [4], 11.2% (inactive); in assay [9], 4.48% (inactive). Besides, the Potency entry in [3], in assay [8] and in assay [10] was “inactive” each time. For the same molecule, in assay [5], the activity, negative = inhibition was -9.72% (inactive). For the same molecule, the result in assay [7] was inactive. The max response worked out at 16.6% in assay [9] (setting [11]) and 23.2% in assay [9] (setting [12]).
Turning to `COc1ccc(C(=O)N2CCC3(CC2)CN(C(=O)Nc2ccccc2)C3)cc1`, the Potency in assay [1] is > 11.4 µM (inactive); in [3], 25.1 µM (active); in assay [6], > 46 µM (inactive). In addition, the values for the activity change, negative = inhibition in assay [2], in assay [4] and in assay [9] were -1.19% (inactive), 22.2% (inactive) and 5.49% (inactive), respectively. Further, the activity, negative = inhibition in [5] was -10.2% (inactive). Besides, in assay [7], the result was inactive. The Potency entry in assay [8] and in [10] was “inactive” in each case. Also, the max response in assay [9] (setting [11]) came out at 8.4%; in assay [9] (setting [12]), 17.6%.
